Data taken from PubChem BioAssay (Tox21).
Inconclusive results are not listed. Entries that show only a call come without a potency. Unmarked numbers belong to inactive results. Calls of active or inactive are those of the source. The call rests on the fitted dose curve; in most records, active means well fitted curve in the direction sought with a large enough effect in the repeat runs; inconclusive means weak or mixed curves; inactive means no such curve, though single readings can be large; an effect the other way counts as inactive or inconclusive.

Experiments:
[1] = biological target: Cytochrome P450 2C19 (Homo sapiens) (UniProt P33261); assay: Cytochrome P450 Family 2 Subfamily C Member 19 (CYP2C19) small molecule antagonists: luciferase reporter qHTS assay (AID 1671197); details: P450-Glo CYP2C19 enzyme, luciferin luminescence, 1 h; series mostly up to 115 µM; further: nearly all actives have a fitted effect of over 65% in size
Chain of Cytochrome P450 2C19 (Homo sapiens) (P33261 whole entry, looked up): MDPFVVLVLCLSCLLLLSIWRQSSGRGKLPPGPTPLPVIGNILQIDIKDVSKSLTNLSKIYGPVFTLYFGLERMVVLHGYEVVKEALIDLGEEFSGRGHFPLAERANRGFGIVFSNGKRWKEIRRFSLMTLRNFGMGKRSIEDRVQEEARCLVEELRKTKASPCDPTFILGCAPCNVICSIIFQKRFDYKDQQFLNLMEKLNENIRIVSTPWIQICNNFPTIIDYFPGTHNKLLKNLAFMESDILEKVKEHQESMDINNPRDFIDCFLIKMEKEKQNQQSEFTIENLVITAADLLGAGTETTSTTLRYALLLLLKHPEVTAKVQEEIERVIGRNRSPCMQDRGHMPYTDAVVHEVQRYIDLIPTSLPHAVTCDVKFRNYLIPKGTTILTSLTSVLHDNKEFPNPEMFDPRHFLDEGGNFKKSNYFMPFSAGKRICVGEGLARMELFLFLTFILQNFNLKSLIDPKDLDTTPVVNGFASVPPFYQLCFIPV
Method in brief: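 Relative luminescence units recorded 20 min after the detection reagent stopped a 1 h, 37C CYP2C19 reaction on proluciferin substrate, which was started by NADPH regeneration following 10 min room-temperature compound preincubation; ketoconazole positive control.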

[2] = biological target: Cytochrome P450 2C9 (Homo sapiens) (UniProt P11712); assay: Cytochrome P450 Family 2 Subfamily C Member 9 (CYP2C9) small molecule antagonists: luciferase reporter qHTS assay (AID 1671198); details: P450-Glo CYP2C9 enzyme assay, luciferin luminescence; series mostly up to 115 µM; further: nearly all actives have a fitted effect of over 50% in size
Chain of Cytochrome P450 2C9 (Homo sapiens) (P11712 whole entry, looked up): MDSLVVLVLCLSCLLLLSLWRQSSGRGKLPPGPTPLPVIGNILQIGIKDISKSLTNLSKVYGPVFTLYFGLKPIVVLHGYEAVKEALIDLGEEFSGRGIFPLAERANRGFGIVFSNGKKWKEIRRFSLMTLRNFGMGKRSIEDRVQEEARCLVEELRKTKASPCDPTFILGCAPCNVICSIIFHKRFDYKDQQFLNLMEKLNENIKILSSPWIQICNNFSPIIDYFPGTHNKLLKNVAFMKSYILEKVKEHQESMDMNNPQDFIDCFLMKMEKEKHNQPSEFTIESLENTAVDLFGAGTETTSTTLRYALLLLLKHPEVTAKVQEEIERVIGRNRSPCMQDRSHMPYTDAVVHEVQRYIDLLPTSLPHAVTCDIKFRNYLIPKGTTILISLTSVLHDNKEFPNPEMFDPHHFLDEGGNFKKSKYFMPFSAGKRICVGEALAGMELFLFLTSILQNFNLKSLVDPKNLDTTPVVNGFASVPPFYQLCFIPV
Method in brief: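 Enzyme-substrate mix preincubated with compound 10 min at room temperature; reaction started with NADPH regeneration solution, 1 h 37C. Luminescent luciferin product read after 20 min detection reagent.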

[3] = biological target: Cytochrome P450 1A2 (Homo sapiens) (UniProt P05177); assay: Cytochrome P450 Family 1 Subfamily A Member 2 (CYP1A2) small molecule antagonists: luciferase reporter qHTS assay (AID 1671199); details: P450-Glo CYP1A2 enzyme, luciferin luminescence, 1 h; series mostly up to 115 µM; further: nearly all actives have a fitted effect of over 50% in size
Chain of Cytochrome P450 1A2 (Homo sapiens) (P05177 whole entry, looked up): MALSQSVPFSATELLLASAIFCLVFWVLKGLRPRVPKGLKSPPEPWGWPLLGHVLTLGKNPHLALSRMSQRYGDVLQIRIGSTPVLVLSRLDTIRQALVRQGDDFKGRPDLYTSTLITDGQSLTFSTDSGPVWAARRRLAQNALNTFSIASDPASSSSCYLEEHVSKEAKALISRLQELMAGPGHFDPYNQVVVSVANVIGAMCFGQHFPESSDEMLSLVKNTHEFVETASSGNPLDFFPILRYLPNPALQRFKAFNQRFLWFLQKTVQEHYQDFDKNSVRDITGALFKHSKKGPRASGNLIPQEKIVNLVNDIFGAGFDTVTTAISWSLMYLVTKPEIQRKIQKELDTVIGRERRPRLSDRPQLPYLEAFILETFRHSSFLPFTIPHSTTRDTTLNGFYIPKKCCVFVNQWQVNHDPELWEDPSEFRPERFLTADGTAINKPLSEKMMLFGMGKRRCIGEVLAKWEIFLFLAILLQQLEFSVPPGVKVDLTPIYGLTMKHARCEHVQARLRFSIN
Method in brief: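 Room-temperature CYP1A2 reaction with proluciferin substrate: compounds added from DMSO, 10 min preincubation, NADPH regeneration for 1 h. Luciferin detection reagent then added; luminescence recorded as RLU.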

[4] = biological target: Voltage-gated inwardly rectifying potassium channel KCNH2 (Homo sapiens) (UniProt Q12809); assay: Human Ether-a-go-go-Related Gene (hERG) channel small molecule antagonists: fluorescence cell-based qHTS assay (AID 1671200); details: hERG-U2OS cells, FluxOR thallium flux fluorescence; series mostly up to 76.8 µM; further: nearly all actives have a fitted effect of over 50% in size;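 on activity change, negative = inhibition: hERG-expressing U2OS cells given a thallium stimulus after FluxOR II dye loading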
Chain of Voltage-gated inwardly rectifying potassium channel KCNH2 (Homo sapiens) (Q12809 whole entry, looked up): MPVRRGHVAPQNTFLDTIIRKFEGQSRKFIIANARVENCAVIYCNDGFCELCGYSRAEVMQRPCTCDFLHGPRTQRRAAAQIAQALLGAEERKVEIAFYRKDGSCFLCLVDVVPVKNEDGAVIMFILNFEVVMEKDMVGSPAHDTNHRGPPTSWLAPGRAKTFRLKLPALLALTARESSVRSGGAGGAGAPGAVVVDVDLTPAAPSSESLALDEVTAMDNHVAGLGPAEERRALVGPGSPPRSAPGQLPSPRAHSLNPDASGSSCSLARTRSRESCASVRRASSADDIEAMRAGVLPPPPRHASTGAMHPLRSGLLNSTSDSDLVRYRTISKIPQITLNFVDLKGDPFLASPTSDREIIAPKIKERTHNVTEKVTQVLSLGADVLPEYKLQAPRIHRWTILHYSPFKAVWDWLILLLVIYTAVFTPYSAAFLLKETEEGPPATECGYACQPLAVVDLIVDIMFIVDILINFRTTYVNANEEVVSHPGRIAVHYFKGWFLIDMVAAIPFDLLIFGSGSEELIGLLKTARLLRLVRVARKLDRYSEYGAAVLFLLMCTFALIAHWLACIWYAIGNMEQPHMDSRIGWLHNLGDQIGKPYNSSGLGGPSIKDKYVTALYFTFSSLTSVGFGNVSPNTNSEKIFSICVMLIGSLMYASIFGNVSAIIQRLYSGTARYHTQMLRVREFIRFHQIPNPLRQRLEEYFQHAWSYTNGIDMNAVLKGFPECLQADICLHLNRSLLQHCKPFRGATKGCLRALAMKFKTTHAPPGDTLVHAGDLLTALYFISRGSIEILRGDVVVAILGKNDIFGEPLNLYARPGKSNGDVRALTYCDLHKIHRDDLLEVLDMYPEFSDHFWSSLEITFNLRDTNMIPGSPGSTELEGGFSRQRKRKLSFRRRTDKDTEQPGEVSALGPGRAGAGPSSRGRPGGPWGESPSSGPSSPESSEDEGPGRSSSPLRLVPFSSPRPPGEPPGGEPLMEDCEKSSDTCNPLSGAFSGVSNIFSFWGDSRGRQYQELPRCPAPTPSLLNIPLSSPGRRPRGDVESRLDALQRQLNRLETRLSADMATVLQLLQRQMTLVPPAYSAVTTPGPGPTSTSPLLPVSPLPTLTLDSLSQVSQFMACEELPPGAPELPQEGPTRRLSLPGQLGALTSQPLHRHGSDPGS
Method in brief: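 U2OS cells expressing the channel were plated at 1000 cells/well, incubated overnight at 37 C, then loaded with FluxOR II thallium-sensitive dye for 1 h at room temperature in the dark, with a further 10 min at room temperature before stimulation.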

[5] = biological target: Cytochrome P450 3A4 (Homo sapiens) (UniProt P08684); assay: Cytochrome P450 Family 3 Subfamily A Member 4 (CYP3A4) small molecule antagonists: luciferase reporter qHTS assay (AID 1671201); details: P450-Glo CYP3A4 enzyme, luciferin luminescence, 1 h; series mostly up to 115 µM; further: nearly all actives have a fitted effect of over 50% in size
Chain of Cytochrome P450 3A4 (Homo sapiens) (P08684 whole entry, looked up): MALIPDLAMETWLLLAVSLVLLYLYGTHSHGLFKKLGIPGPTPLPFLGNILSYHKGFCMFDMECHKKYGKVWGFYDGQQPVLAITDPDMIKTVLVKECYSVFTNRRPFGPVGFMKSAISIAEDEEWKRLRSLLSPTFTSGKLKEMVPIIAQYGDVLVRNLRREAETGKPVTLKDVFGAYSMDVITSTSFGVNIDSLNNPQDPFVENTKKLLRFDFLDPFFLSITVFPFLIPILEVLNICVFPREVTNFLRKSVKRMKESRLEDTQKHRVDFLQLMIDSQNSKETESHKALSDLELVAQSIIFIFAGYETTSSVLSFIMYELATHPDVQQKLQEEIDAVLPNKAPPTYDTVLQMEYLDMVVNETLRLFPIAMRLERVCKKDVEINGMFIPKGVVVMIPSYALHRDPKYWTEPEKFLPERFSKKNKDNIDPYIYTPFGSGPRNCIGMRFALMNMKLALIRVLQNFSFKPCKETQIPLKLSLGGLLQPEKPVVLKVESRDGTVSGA
Method in brief: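 P450-Glo CYP3A4 system with proluciferin substrate; compounds preincubated 10 min RT with enzyme-substrate mix, then NADPH regeneration added for 1 h RT. Detection reagent 20 min, luminescence read as relative luminescence units.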
Potency means the concentration at half of the fitted maximal effect.

| Compound | activity change, negative = inhibition [1] | activity change, negative = inhibition [2] | activity change, negative = inhibition [3] | Potency [1] | Potency [2] | Potency [3] | Potency [4] | Potency [5] |
| --- | --- | --- | --- | --- | --- | --- | --- | --- |
| O=C(CCN1CCN2CCCC2C1)N1c2ccccc2Sc2ccc(Cl)cc21 (stereo not drawn) | -4.46% [at 23.6 µM] | 11.9% [at 23.6 µM] | -23.8% [at 23.6 µM] | – | – | – | – | – |
| O=C(c1ccc(O)cc1)c1ccc(O)cc1 | – | – | – | 39.9 µM (active) | inactive | 39.9 µM (active) | inactive | – |
| CC(O)C1CCCCC1 (stereo not drawn) | – | – | – | inactive | inactive | inactive | inactive | inactive |
| O=C(Nc1ccccc1)OCC(CN1CCCCC1)OC(=O)Nc1ccccc1 (stereo not drawn) | – | – | – | 8.71 µM (active) | 17.4 µM (active) | inactive | 6.01 µM (active) | – |
| c1ccc(OCc2ccc(CCCN3CCOCC3)cc2)cc1 | – | – | – | 38.9 µM (active) | 38.9 µM (active) | inactive | 12 µM (active) | – |
| CCCCOC(=O)c1ccccc1C(=O)OCC(CC)CCCC (stereo not drawn) | – | – | – | 6.33 µM (active) | 12.6 µM (active) | 12.6 µM (active) | inactive | – |
| O=C(O)C(c1ccc(Cl)cc1)c1ccc(Cl)cc1 | – | – | – | 28.3 µM (active) | 15.9 µM (active) | inactive | inactive | – |
| Cc1nc2ccccc2n1Cc1ccc(Cl)cc1 | – | – | – | 3.09 µM (active) | 13.8 µM (active) | 7.23 µM (active) | – | – |
| COC(=O)CSc1cc(N=c2sc(=O)n3n2CCCC3)c(F)cc1Cl | – | – | – | 31.7 µM (active) | 8.94 µM (active) | 3.17 µM (active) | – | – |
| CCCCOC(O)CC (stereo not drawn) | – | – | – | inactive | inactive | inactive | inactive | inactive |
| C=CC(=O)OCC(C)OCC(C)OCC(C)OC(=O)C=C (stereo not drawn) | – | – | – | 3.56 µM (active) | 35.6 µM (active) | 6.33 µM (active) | inactive | 5.03 µM (active) |
| Cc1ccc(C(=O)C(C)CN2CCCCC2)cc1 (stereo not drawn) | – | – | – | 7.76 µM (active) | inactive | inactive | inactive | inactive |
| N#Cc1cc2ccccc2c2ccccc12 | – | – | – | 35.8 µM (active) | 35.8 µM (active) | 0.0636 µM (active) | inactive | – |
| Cc1c(Cn2ccnc2)c2ccccc2n1CCC(=O)O | – | – | – | 34.7 µM (active) | 3.09 µM (active) | 12.3 µM (active) | inactive | – |
| CCCCCCCCCCCCCCCC(=O)OC/C=C(C)/C=C/C=C(C)/C=C/C1=C(C)CCCC1(C)C | – | – | – | 39.9 µM (active) | – | – | – | – |
| C#CCOC(=O)[C@@H](C)Oc1ccc(Oc2ncc(Cl)cc2F)cc1 | – | – | – | 17.7 µM (active) | 31.6 µM (active) | 5 µM (active) | – | – |
| CC(=O)O[C@H]1C[C@@H]2CC[C@@H]3[C@H](CC[C@@]4(C)[C@H]3C[C@H]([N+]3(C)CCCCC3)[C@@H]4OC(C)=O)[C@@]2(C)C[C@@H]1N1CCCCC1 | – | – | – | inactive | inactive | inactive | inactive | – |
| CCOc1ccc2[nH]cc(C(=O)NCc3ccccc3)c(=O)c2n1 | – | – | – | 79.6 µM (active) | 25.2 µM (active) | 31.7 µM (active) | inactive | – |
| CCCOc1ccc2nc(NC(=O)OC)[nH]c2c1 | – | – | – | inactive | inactive | inactive | inactive | inactive |
| CC(C)c1ccccc1C(C)C | – | – | – | 39.9 µM (active) | 39.9 µM (active) | 35.6 µM (active) | inactive | 22.5 µM (active) |
| CCN(CC)CCNC(C(=O)OCCC(C)C)c1ccccc1 (stereo not drawn) | – | – | – | inactive | inactive | inactive | 9.52 µM (active) | – |
| CC(=O)c1c(C)c([N+](=O)[O-])c(C(C)(C)C)c([N+](=O)[O-])c1C | – | – | – | 31.7 µM (active) | inactive | 11.2 µM (active) | inactive | – |
| COCCOCCOCCOCCOC | – | – | – | inactive | inactive | 35.6 µM (active) | inactive | inactive |
| CC(C)c1ccc2c(C(C)C)cc(C(C)C)c(S(=O)(=O)O)c2c1 | – | – | – | inactive | 29.2 µM (active) | inactive | inactive | inactive |
| CC(C)(C)C1CCCCC1O (stereo not drawn) | – | – | – | inactive | inactive | inactive | inactive | inactive |
| Nc1nc(N)c2nc(CNc3ccc(C(=O)N[C@@H](CCC(=O)O)C(=O)O)cc3)cnc2n1 | – | – | – | inactive | inactive | inactive | inactive | inactive |
| COc1ccc2[nH]c(S(=O)Cc3ncc(C)c(OC)c3C)nc2n1 (stereo not drawn) | – | – | – | 34.7 µM (active) | 17.4 µM (active) | 24.5 µM (active) | inactive | – |
| CCCCCc1ccc(N)cc1 | – | – | – | 6.33 µM (active) | 28.3 µM (active) | 28.3 µM (active) | inactive | 31.7 µM (active) |
| O=C1[C@H](CC[C@H](O)c2ccc(F)cc2)[C@@H](c2ccc(O)cc2)N1c1ccc(F)cc1 | – | – | – | 2.75 µM (active) | 8.71 µM (active) | – | – | – |
